Where “and” joins values, the source holds several entries; their conditions need not be identical. Identical values can stand only once.

As usually defined, the inhibition is the change of the read-out against control, counted positive when it falls.

The target of one assay is Solute carrier family 2, facilitated glucose transporter member 1 (Homo sapiens) (UniProt P11166). In words: ST_JUDE_LEISH: Cytotoxicity at 2uM final concentration against transgenic Leishmania Mexicana promastigotes LmGLUT1 that are glucose transport deficient and complemented with the human glucose transporter GLUT1. Activity is measured by DNA content using SYBR green in vitro. Type of assay: functional.
Solute carrier family 2, facilitated glucose transporter member 1 (Homo sapiens), sequence (P11166 whole entry): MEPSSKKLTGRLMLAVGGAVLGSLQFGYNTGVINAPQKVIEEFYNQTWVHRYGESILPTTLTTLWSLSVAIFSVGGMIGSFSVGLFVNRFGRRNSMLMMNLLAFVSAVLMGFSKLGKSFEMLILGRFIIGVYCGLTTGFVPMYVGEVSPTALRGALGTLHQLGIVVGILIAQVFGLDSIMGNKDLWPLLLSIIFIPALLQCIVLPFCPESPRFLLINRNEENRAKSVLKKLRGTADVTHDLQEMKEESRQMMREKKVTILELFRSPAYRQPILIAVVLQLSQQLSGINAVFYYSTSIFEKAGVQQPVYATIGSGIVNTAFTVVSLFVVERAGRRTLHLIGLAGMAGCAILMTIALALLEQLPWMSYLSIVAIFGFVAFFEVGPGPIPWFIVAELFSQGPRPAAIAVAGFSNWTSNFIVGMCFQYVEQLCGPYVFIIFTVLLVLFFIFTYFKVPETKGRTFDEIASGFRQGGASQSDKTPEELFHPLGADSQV
Turning to `COC(=O)c1ccc2nc(-c3ccc(/C=C/C(=O)NC4CCN(Cc5ccccc5)CC4)cc3)[nH]c2c1`, the inhibition was found to be 0.71%.

As to `Cc1ccc(NC(=O)c2ccc(CN3CCCN(Cc4cccc(O)c4)CC3)cc2)cc1F`, the inhibition amounted to 7.81%.

For `CC(C)CN(Cc1c(O)ccc2[nH]c(-c3ccc(F)cc3F)nc12)CC(C)C`, the inhibition amounted to 11.1%.

For the molecule `O=C(/C=C/c1ccc(Cl)cc1)NCCCCCN1CCC(C(=O)Nc2cccc(Cl)c2)CC1`, the inhibition was determined as 2.16%.

Consider `O=C(Nc1cccc(Cl)c1)N(CCCn1ccnc1)Cc1csc(-c2ccc(CNCc3ccccc3)cc2)n1`, for which the inhibition came to 5.54%.

On to `Cc1nc(N)nc(N)c1-c1ccc(Br)c([N+](=O)[O-])c1`, for which the inhibition stood at 1.12%.

For `CCN(CC)CCN(Cc1ccc(-c2ccc(C(F)(F)F)cc2)cc1)C(=O)Cn1c(CCc2c(F)cc(F)cc2F)nc(=O)c2ccccc21`, the inhibition was -0.61%.

As for `O=[N+]([O-])c1nc(Br)n(Cc2ccc(Cl)cc2)n1`, the inhibition is 3.1%.

Turning to `CC1CCCC(C)N1C[C@@H](O)CNS(=O)(=O)c1cccc(C(F)(F)F)c1` (stereo not given in full), the inhibition was 0.21%.

Regarding `CC(C)Oc1ccccc1-c1csc(C(=O)NCC2CCN(Cc3ccc(C(C)(C)C)cc3)C2)c1` (stereo not given), the inhibition turned out to be 0.7%.

With `O=C(NCCCN1CCOCC1)c1csc(Nc2ccc(Cl)c(Cl)c2)n1`, the inhibition was 0.69%.

As to `Cc1cccc(C(=O)NC(NC(=S)Nc2ccc([N+](=O)[O-])cc2)C(Cl)(Cl)Cl)c1` (stereo not given), the inhibition was determined as 3.68%.

For the molecule `CC(C)(C)c1ccc(CNC(=O)COc2ccc(-c3nnc(-c4cccc([N+](=O)[O-])c4)o3)cc2[N+](=O)[O-])cc1`, the inhibition is -0.15%.

`COc1ccc2c(c1)CC(CNC[C@H](O)c1cccc(Cl)c1)CC2` (stereo not given in full): the inhibition was -1.38%.

With `CC(C)CCNC(=O)C1Cc2c([nH]c3cc(Br)ccc23)C2(CCN(Cc3ccccc3)CC2)N1` (stereo not given), the inhibition came out at 15%.

`O=C(NCCN1CCC(c2ccncc2)CC1)c1cccc(Nc2nccc(Nc3ccc(Oc4ccccc4)cc3)n2)c1`: the inhibition is -0.12%.

In the case of `COC(=O)c1c(NC(=O)c2cccc(C(F)(F)F)c2)sc2c1CCN(Cc1ccccc1)C2`, the inhibition is 1.14%.

Turning to `CCCCNC(=O)c1cc(CNC2CCCCC2)ccc1-c1cccc(CNCc2ccc(-c3ccccc3)cc2)c1`, the inhibition was 5.94%.

With `COC(=O)c1ccc2[nH]cc(C3CCN(CCC4CCN(C(=O)/C=C/c5ccc(Cl)c(Cl)c5)CC4)CC3)c2c1`, the inhibition was 6.59%.

As to `CCOCCCn1c(=N)c(C(=O)NCc2ccc(OC)cc2)cc2c(=O)n3cccc(C)c3nc21`, the inhibition turned out to be 3.85%.

Take `O=C(/C=C/c1c[nH]c2ccccc12)NCCCCCN1CCC(c2c[nH]c3ccccc23)CC1`: the inhibition is 3%.

`Oc1cccc(-c2nc3cc(C4=NC5CCCCC5N4)ccc3[nH]2)c1` (stereo not given): the inhibition is 3.58% and 0.07%.

Take `CON=Cc1sc(CNCCCN=c2cc(O)c3ccccc3[nH]2)c(C)c1Br`: the inhibition came out at 4.13%.

As to `NC1CCN(c2nc(NCCCc3ccc(O)cc3)nc(NCc3cccc4ccccc34)n2)CC1`, the inhibition was 0.21%.

On to `COC(=O)c1cccc(N2CCN(CCCNC(=O)/C(=C/C=C/c3cc4cc(Cl)c(Cl)cc4[nH]3)OC)CC2)c1`, for which the inhibition was determined as 2.24%.

With `O=C(/C=C/c1ccc(Cl)c(Cl)c1)NCCCCCN1CCC(NC(=O)Nc2ccc(OC(F)F)cc2)CC1`, the inhibition is -1.59%.

In the case of `COc1ccc(-c2nc(NC(=O)Cc3ccc(OC)c(OC)c3)sc2C)cc1`, the inhibition was found to be 1.75%.

Turning to `COc1ccc(NC(=O)[C@H](CC(C)C)Nc2cc(C)nc(Nc3ccccc3)n2)cc1`, the inhibition amounted to 19.2%.

For the molecule `Cc1cc(N[C@@H](Cc2ccccc2)C(=O)NCc2cccc(F)c2)nc(NCC2CCCCC2)n1`, the inhibition is -0.17%.

Take `CN1CCCCC1CCc1cc(C(=O)Nc2ccc(-c3ccc(O)cc3)cc2)ccc1O` (stereo not given): the inhibition came to 1.7%.

As to `Cc1cc(C)c(C)c(OCCCON2C(=N)N=C(N)NC2(C)C)c1C`, the inhibition worked out at 1.55%.

Turning to `N=C1c2ccccc2CN1CC(=O)c1ccc(Cl)c(Cl)c1`, the inhibition is 0.66%.

As for `O=C(/C=C/c1ccc(Cl)c(Cl)c1)NC1CCC(CN2CCC(c3nc4ccccc4n3CCCO)CC2)CC1` (stereo not given), the inhibition was found to be 0.86%.

Take `CCOC(=O)c1ccc(OCc2ccc(-c3ccccc3)cc2)cc1`: the inhibition was -0.38%.

For `O=C(NCCCN1CCCCC1)c1ccc(Nc2nccc(Nc3ccc(Oc4ccccc4)cc3)n2)cc1`, the inhibition came out at 10.4%.

As for `COc1ccc(NC(=O)[C@H](Cc2ccccc2)Nc2cc(C)nc(NCCOc3ccccc3)n2)cc1`, the inhibition was found to be 4.06%.

Take `O=S(=O)(Nc1ccc(CCN2CCCCC2CCN2CCCC2)cc1)c1cccc2cccnc12` (stereo not given): the inhibition is 1.48%.

Consider `Cc1ccc(-n2c(C)nc3c(Nc4ccc(-c5ccncc5)cc4)ncnc32)c(C)c1`, for which the inhibition was 91.7%.

As to `CCc1sc(N2CCN(C)CC2)nc1C(=O)Nc1ccc(F)cc1C(F)(F)F`, the inhibition is -1.9%.

On to `COc1ccc(NC(=O)[C@H](CC(C)C)Nc2ccnc(Nc3ccccc3)n2)cc1`, for which the inhibition turned out to be 0.79%.

Another assay addresses Hexose transporter 1 (Plasmodium falciparum) (UniProt O97467). The assay is described as follows: ST_JUDE_LEISH: Cytotoxicity at 2uM final concentration against transgenic Leishmania Mexicana promastigotes LmPfHT that are glucose transport deficient and complemented with the Plasmodium falciparum hexose transporter. Activity is measured by DNA content using SYBR green in vitro. Type of assay: functional.
In the case of `COC(=O)c1ccc2nc(-c3ccc(/C=C/C(=O)NC4CCN(Cc5ccccc5)CC4)cc3)[nH]c2c1`, the inhibition is 5.26%.

Turning to `Cc1ccc(NC(=O)c2ccc(CN3CCCN(Cc4cccc(O)c4)CC3)cc2)cc1F`, the inhibition was found to be 6.4%.

`CC(C)CN(Cc1c(O)ccc2[nH]c(-c3ccc(F)cc3F)nc12)CC(C)C`: the inhibition turned out to be 10.8%.

For the molecule `O=C(/C=C/c1ccc(Cl)cc1)NCCCCCN1CCC(C(=O)Nc2cccc(Cl)c2)CC1`, the inhibition was 2.2%.

Take `O=C(Nc1cccc(Cl)c1)N(CCCn1ccnc1)Cc1csc(-c2ccc(CNCc3ccccc3)cc2)n1`: the inhibition amounted to 3.76%.

As for `Cc1nc(N)nc(N)c1-c1ccc(Br)c([N+](=O)[O-])c1`, the inhibition came to 2.99%.

With `CCN(CC)CCN(Cc1ccc(-c2ccc(C(F)(F)F)cc2)cc1)C(=O)Cn1c(CCc2c(F)cc(F)cc2F)nc(=O)c2ccccc21`, the inhibition was 0.48%.

In the case of `O=[N+]([O-])c1nc(Br)n(Cc2ccc(Cl)cc2)n1`, the inhibition worked out at 3.81%.

On to `CC1CCCC(C)N1C[C@@H](O)CNS(=O)(=O)c1cccc(C(F)(F)F)c1` (stereo not given in full), for which the inhibition was determined as 0.37%.

With `CC(C)Oc1ccccc1-c1csc(C(=O)NCC2CCN(Cc3ccc(C(C)(C)C)cc3)C2)c1` (stereo not given), the inhibition was found to be 1.62%.

`O=C(NCCCN1CCOCC1)c1csc(Nc2ccc(Cl)c(Cl)c2)n1`: the inhibition is 0.58%.

Turning to `Cc1cccc(C(=O)NC(NC(=S)Nc2ccc([N+](=O)[O-])cc2)C(Cl)(Cl)Cl)c1` (stereo not given), the inhibition came out at 3.52%.

As to `CC(C)(C)c1ccc(CNC(=O)COc2ccc(-c3nnc(-c4cccc([N+](=O)[O-])c4)o3)cc2[N+](=O)[O-])cc1`, the inhibition was -0.74%.

Regarding `COc1ccc2c(c1)CC(CNC[C@H](O)c1cccc(Cl)c1)CC2` (stereo not given in full), the inhibition was 0.78%.

Consider `CC(C)CCNC(=O)C1Cc2c([nH]c3cc(Br)ccc23)C2(CCN(Cc3ccccc3)CC2)N1` (stereo not given), for which the inhibition stood at 11.3%.

Consider `O=C(NCCN1CCC(c2ccncc2)CC1)c1cccc(Nc2nccc(Nc3ccc(Oc4ccccc4)cc3)n2)c1`, for which the inhibition is -0.29%.

For the molecule `COC(=O)c1c(NC(=O)c2cccc(C(F)(F)F)c2)sc2c1CCN(Cc1ccccc1)C2`, the inhibition was found to be 5%.

As to `CCCCNC(=O)c1cc(CNC2CCCCC2)ccc1-c1cccc(CNCc2ccc(-c3ccccc3)cc2)c1`, the inhibition was 5.46%.

On to `COC(=O)c1ccc2[nH]cc(C3CCN(CCC4CCN(C(=O)/C=C/c5ccc(Cl)c(Cl)c5)CC4)CC3)c2c1`, for which the inhibition stood at 4.72%.

Regarding `CCOCCCn1c(=N)c(C(=O)NCc2ccc(OC)cc2)cc2c(=O)n3cccc(C)c3nc21`, the inhibition was determined as 5.36%.

As for `O=C(/C=C/c1c[nH]c2ccccc12)NCCCCCN1CCC(c2c[nH]c3ccccc23)CC1`, the inhibition came out at 1.49%.

As for `Oc1cccc(-c2nc3cc(C4=NC5CCCCC5N4)ccc3[nH]2)c1` (stereo not given), the inhibition is 3.97% and -1.13%.

In the case of `CON=Cc1sc(CNCCCN=c2cc(O)c3ccccc3[nH]2)c(C)c1Br`, the inhibition was 4.13%.

Take `NC1CCN(c2nc(NCCCc3ccc(O)cc3)nc(NCc3cccc4ccccc34)n2)CC1`: the inhibition is -3.11%.

For `COC(=O)c1cccc(N2CCN(CCCNC(=O)/C(=C/C=C/c3cc4cc(Cl)c(Cl)cc4[nH]3)OC)CC2)c1`, the inhibition amounted to 0.95%.

As for `O=C(/C=C/c1ccc(Cl)c(Cl)c1)NCCCCCN1CCC(NC(=O)Nc2ccc(OC(F)F)cc2)CC1`, the inhibition is -0.5%.

Turning to `COc1ccc(-c2nc(NC(=O)Cc3ccc(OC)c(OC)c3)sc2C)cc1`, the inhibition worked out at 3.07%.

In the case of `COc1ccc(NC(=O)[C@H](CC(C)C)Nc2cc(C)nc(Nc3ccccc3)n2)cc1`, the inhibition is 15.8%.

Regarding `Cc1cc(N[C@@H](Cc2ccccc2)C(=O)NCc2cccc(F)c2)nc(NCC2CCCCC2)n1`, the inhibition was 2.51%.

For `CN1CCCCC1CCc1cc(C(=O)Nc2ccc(-c3ccc(O)cc3)cc2)ccc1O` (stereo not given), the inhibition is 1.76%.

Regarding `Cc1cc(C)c(C)c(OCCCON2C(=N)N=C(N)NC2(C)C)c1C`, the inhibition is -0.22%.

`N=C1c2ccccc2CN1CC(=O)c1ccc(Cl)c(Cl)c1`: the inhibition was found to be 2.37%.

`O=C(/C=C/c1ccc(Cl)c(Cl)c1)NC1CCC(CN2CCC(c3nc4ccccc4n3CCCO)CC2)CC1` (stereo not given): the inhibition stood at 1.32%.

For the molecule `CCOC(=O)c1ccc(OCc2ccc(-c3ccccc3)cc2)cc1`, the inhibition is -0.13%.

For `O=C(NCCCN1CCCCC1)c1ccc(Nc2nccc(Nc3ccc(Oc4ccccc4)cc3)n2)cc1`, the inhibition came to 8.47%.

`COc1ccc(NC(=O)[C@H](Cc2ccccc2)Nc2cc(C)nc(NCCOc3ccccc3)n2)cc1`: the inhibition was 2.78%.

Take `O=S(=O)(Nc1ccc(CCN2CCCCC2CCN2CCCC2)cc1)c1cccc2cccnc12` (stereo not given): the inhibition came out at 1.12%.

For `Cc1ccc(-n2c(C)nc3c(Nc4ccc(-c5ccncc5)cc4)ncnc32)c(C)c1`, the inhibition came out at 95.1%.

In the case of `CCc1sc(N2CCN(C)CC2)nc1C(=O)Nc1ccc(F)cc1C(F)(F)F`, the inhibition stood at 1.37%.

Take `COc1ccc(NC(=O)[C@H](CC(C)C)Nc2ccnc(Nc3ccccc3)n2)cc1`: the inhibition stood at 2.71%.

Source of the values: ChEMBL document CHEMBL3433997, “St. Jude Leishmania screening dataset” (2016).
